Measurements from publication PMC5540273 (PLoS ONE, 2017).

Assays:
Conditions in all cases: concentration: 1 μM, replicates: in singlicate; n = 1
PIK4CB = system: T1, PIK4CB
T1 construct: gene PI4KB

PIKFYVE = system: PIKFYVE
PIM1 = system: PIM1
PIM2 = system: PIM2
PIM3 = system: PIM3
PIP5K1A = system: PIP5K1A
PIP5K1C = system: PIP5K1C
PIP5K2B = system: PIP5K2B
PIP5K2C = system: T2, PIP5K2C
T2 construct: gene PIP4K2C

PKAC-alpha = system: T3, PKAC-alpha
T3 construct: gene PRKACA

PKAC-beta = system: T4, PKAC-beta
T4 construct: gene PRKACB

PKMYT1 = system: PKMYT1
PKN1 = system: PKN1
PKN2 = system: PKN2
PLK1 = system: PLK1
PLK2 = system: PLK2
PLK3 = system: PLK3
PLK4 = system: PLK4
PRKCD = system: PRKCD
PRKCE = system: PRKCE
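Further: KINOMEscan kinase panel screen.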

Row | SMILES | %Inh (PIK4CB) [%] | %Inh (PIKFYVE) [%] | %Inh (PIM1) [%] | %Inh (PIM2) [%] | %Inh (PIM3) [%] | %Inh (PIP5K1A) [%] | %Inh (PIP5K1C) [%] | %Inh (PIP5K2B) [%] | %Inh (PIP5K2C) [%] | %Inh (PKAC-alpha) [%] | %Inh (PKAC-beta) [%] | %Inh (PKMYT1) [%] | %Inh (PKN1) [%] | %Inh (PKN2) [%] | %Inh (PLK1) [%] | %Inh (PLK2) [%] | %Inh (PLK3) [%] | %Inh (PLK4) [%] | %Inh (PRKCD) [%] | %Inh (PRKCE) [%]
1 | COc1ccc(-c2coc3ccc(-c4nnc(C)o4)cc23)cc1 | 0 | 0 | 10 | 21 | 15 | 13 | 14 | 9 | 10 | 3 | 8 | 1 | 7 | 18 | 0 | 0 | 0 | 2 | 5 | 2
2 | Fc1ccc(-c2nc[nH]c2-c2ccncc2)cc1 [SB-217360] | 0 | 32 | 19 | 0 | 11 | 19 | 0 | 0 | 2 | 25 | 0 | 9 | 0 | 0 | 9 | 21 | 36 | 4 | 8 | 0
3 | O=C(Nc1n[nH]c2nc(-c3cccs3)c(Br)cc12)C1CCCC1 [SB-743341] | 33 | 9 | 0 | 0 | 0 | 0 | 23 | 3 | 0 | 0 | 0 | 0 | 0 | 5 | 0 | 21 | 26 | 25 | 29 | 0
4 | Cc1ccc(NC(=O)Nc2ccc(Cl)cc2)cc1-c1ccc(C(=O)Nc2ccncc2)cc1 [GSK1398472] | 5 | 0 | 9 | 0 | 0 | 11 | 41 | 12 | 2 | 7 | 0 | 5 | 0 | 0 | 0 | 0 | 0 | 0 | 0 | 21
5 | COc1ccc(Nc2nccc(-c3ccc(NC(=O)c4cc5cc(F)ccc5[nH]4)cc3)n2)cc1 [GSK1229496] | 0 | 0 | 0 | 0 | 0 | 37 | 54 | 17 | 41 | 0 | 0 | 0 | 13 | 0 | 0 | 0 | 0 | 0 | 0 | 6
6 | Cc1c(Cn2c(C)c(C)n3c(=O)cc(N4CCOCC4)nc23)cccc1C(F)(F)F [GSK2328680] | 0 | 0 | 1 | 0 | 0 | 9 | 44 | 20 | 7 | 0 | 0 | 17 | 0 | 0 | 0 | 100 | 0 | 0 | 0 | 0
7 | Cc1ccc(-c2nc(Nc3ccncc3)c3ccccc3n2)s1 [GSK189015] | 5 | 63 | 17 | 0 | 12 | 0 | 22 | 14 | 1 | 21 | 18 | 19 | 26 | 20 | 0 | 0 | 0 | 0 | 15 | 0
8 | CS(=O)(=O)CCNCc1nc(-c2ccc3ncnc(Nc4ccc5c(cnn5Cc5ccccc5)c4)c3c2)cs1.Cl.Cl [GW569716] | 59 | 0 | 21 | 0 | 0 | 46 | 58 | 19 | 41 | 0 | 3 | 6 | 0 | 15 | 0 | 0 | 0 | 13 | 0 | 11
9 | Cc1ccccc1Cn1ccn2c(=O)cc(N3CCOCC3)nc12 [GSK2269905] | 9 | 0 | 17 | 0 | 0 | 0 | 11 | 12 | 10 | 0 | 1 | 0 | 0 | 0 | 0 | 0 | 0 | 0 | 0 | 7
10 | COc1nccc(-c2c(-c3ccc(F)cc3)ncn2CCCN2CCOCC2)n1 [SB-282852] | 49 | 37 | 7 | 0 | 0 | 12 | 4 | 0 | 8 | 0 | 16 | 0 | 0 | 0 | 0 | 0 | 13 | 20 | 38 | 0
11 | CC(=O)c1c(C)c2cnc(Nc3ccn(C)n3)nc2n(C2CCCC2)c1=O | 0 | 9 | 0 | 0 | 0 | 0 | 1 | 0 | 91.9 | 0 | 0 | 0 | 0 | 0 | 0 | 8 | 0 | 15 | 0 | 0
12 | CNCc1ccc2nc(NC(=O)c3ccc(C(C)(C)C)cc3)cn2c1 | 19 | 0 | 0 | 9 | 23 | 0 | 17 | 11 | 30 | 0 | 5 | 11 | 8 | 7 | 2 | 7 | 22 | 8 | 0 | 12
13 | CS(=O)(=O)Cc1ccc(Nc2nccc(-c3c(-c4cccc(NC(=O)C5CCCCC5)c4)nn4ncccc34)n2)cc1 [GSK350559] | 45 | 2 | 12 | 10 | 17 | 0 | 100 | 12 | 83 | 31 | 0 | 3 | 10 | 0 | 15 | 3 | 13 | 6 | 0 | 0
14 | NS(=O)(=O)c1cccc(N/C=C2\C(=O)Nc3ccc(S(=O)(=O)Cc4c(Cl)cccc4Cl)cc32)c1 [GSK398099] | 87 | 0 | 0 | 0 | 0 | 0 | 0 | 0 | 1 | 0 | 0 | 5 | 38 | 0 | 1 | 0 | 0 | 18 | 0 | 11
15 | COc1ccc(Nc2nccc(N3CCC(NC(=O)C(C)c4ccc(Cl)cc4)C3)n2)cc1 (centres unmarked) [GSK1379735] | 0 | 0 | 0 | 0 | 35 | 8 | 52 | 18 | 25 | 0 | 4 | 0 | 29 | 0 | 0 | 0 | 0 | 0 | 0 | 5
16 | COc1cccc(C2=C(Nc3cc(Cl)c(O)c(Cl)c3)C(=O)NC2=O)c1 [SB-390767] | 21 | 0 | 0 | 0 | 0 | 0 | 66 | 15 | 15 | 0 | 0 | 4 | 0 | 0 | 0 | 0 | 0 | 0 | 0 | 28
